Screens deposited in PubChem by National Center for Advancing Translational Sciences (NCATS).
Sampled rows, rich in hits. Any-hit rate of the full collection: about 21%.
Pf growth 96h: P. falciparum growth inhibition at 96 hour, primary screen for plastid delayed-death inhibitors; Potency, µM (series often up to 28.7 µM), for the others: at the top dose activity change, negative = inhibition, most hits filed as inhibitors; P. falciparum luciferase reporter growth, 96 h; 6.9% of 320,000 active; further: potency means the concentration at half of the fitted maximal effect; on the % scale 0 is the no-effect control and ±100 the full control effect
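96 h incubation, 37 C, 5% CO2, of luciferase-reporter P. falciparum-infected RBCs (2% hematocrit, 0.05% parasitemia final) with test compounds; endpoint luminescence.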
Shiga toxin inh: inhibitors of Shiga toxin in Vero cells; Vero cells, Shiga toxin protein synthesis inhibition reporter; inhibition, % at 38.7 µM; 9.2% of 290,000 active; AID 2315; in the data active means inhibition mostly above about 28%, no sharp cut-off; inactive means mostly below about 43%; further: 0% is about no effect
Pf growth 48h: P. falciparum growth inhibition at 48 hours (one generation); 5.9% of 310,000 active; P. falciparum luciferase growth in erythrocytes, 48 h; Potency, µM (highest dose often 28.7 µM), for the others: at the top dose activity change, negative = inhibition, actives largely listed as inhibitors; further: potency means the concentration at half of the fitted maximal effect; on the % scale 0 is the no-effect control and ±100 the full control effect
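Here the parasites carry a stable luciferase gene and grow inside erythrocytes in Albumax-based RPMI medium with compound for one erythrocytic cycle. Activity is scored as loss of luminescent signal.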
CHX counter: counter-screen for Shiga toxin inhibitors: cycloheximide protein synthesis inhibition; AID 2314; max response, %; cell reporter, cycloheximide protein synthesis inhibition counterscreen; 12% of 300,000 active; in the data active means max response mostly above about 13%, no sharp cut-off; inactive means mostly below about 14%; further: read at 38.3 µM for the half of the compounds with a filed dose; 0% is about no effect
NS1 inh: blocks influenza NS1 protein function. 0.4% of 270,000 active. AID 2326. Potency, µM (top dose mostly 46.1 µM), for inactives: top-dose activity, positive = more growth; calls by dose curve; further: potency means the concentration at half of the fitted maximal effect; actives are rising curves; nearly all actives have a fitted effect of over 50% in size
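Growth recovery, yeast-based: influenza A NS1 expressed in S. cerevisiae causes slow growth, and suppressors are detected by OD600. The parent strain without NS1 is used as positive control.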
* marks the source's active call; other numbers are inactive results; ? = inconclusive; . = no result given; [ ] = dose if it differs, or a comment. Unless noted, the call rests on the fitted dose curve; in most records, active means well fitted inhibition curve with a large enough effect; inconclusive means small, poorly fitted or top-dose-only effect, or another doubt; inactive means no such curve, though single readings can be large or run the other way.

SMILES | Pf growth 96h | Shiga toxin inh | Pf growth 48h | CHX counter | NS1 inh
CCCCOc1nc2ccccc2nc1C(C#N)C(=O)NC1CCCCC1 (configuration not stated) | 1.47µM* | -8.5 | 12.1% | -4.4 | -2.6%
CC1Nc2ncnc(N3CCN(c4ccccc4)CC3)c2N(Cc2ccc(Br)cc2)C1=O (configuration not stated) | ? | . | 13.1µM* | . | .
O=[N+]([O-])c1ccc(/C=N/N2CCN(c3ccncc3S(=O)(=O)N3CCCCC3)CC2)cc1 | 4.15µM* | 1.0 | ? | -1.1 | 9.8%
CCNC(=S)NCc1ccc(OC)c(OC)c1 | 5.22µM* | 12.5 | 2.7% | -2.1 | 7.1%
CC(NC(=O)c1cc(S(=O)(=O)N2CCOCC2)ccc1F)c1ccc(-n2ccnc2)cc1 (configuration not stated) | 9.28µM* | . | -22.3% | . | .
CCOc1cc(/C=N/NC(=O)c2cc(C)[nH]n2)ccc1OC(=O)c1ccc([N+](=O)[O-])cc1 | 99.5% | 15.9 | 1.3% | 7.0 | 0.1%
O=C(Nc1ccc(C(=O)O)cc1)/C(=C\c1ccco1)NC(=O)c1ccccc1 | 9.28µM* | 28.1 | -7.7% | -1.4 | 1.7%
O=C(Nc1ccc(C(=O)O)cc1)/C(=C\c1ccc([N+](=O)[O-])cc1)NC(=O)c1ccc(Br)cc1 | 18.9% | -3.5 | 0.7% | -0.8 | .
CCOC(=O)Cn1cc(/C=N/NC(=O)c2cc3ccccc3o2)c2ccccc21 | 10.3% | 57.8 | -17.8% | 25.7* | -9.7%
CCC(CC)c1nc2ccccc2c(=O)[nH]1 | -0.6% | -9.9 | 11.4% | 6.4 | -2.1%
COc1ccccc1NC(=O)N1CCc2[nH]c3ccc(Cl)cc3c2C1 | ? | 12.3 | ? | -3.5 | -11.7%
O=C(Nc1cccc(Cl)c1)c1ccc(OC(=S)N2CCOCC2)cc1 | -10.9% | 103.3* | 370.0% | 38.9* | .
O=C(COC(=O)/C=C/c1cccc(C(F)(F)F)c1)NCc1cccs1 | -15.1% | . | -1.1% | . | .
Cc1ccc(C)c(Nc2ncnc(N)c2[N+](=O)[O-])c1 | 2.08µM* | -4.9 | 2.5% | -2.8 | 1.3%
COc1ccccc1NC(=O)c1cc2ccccc2nc1C | -14.5% | -8.6 | -14.4% | -2.2 | -0.5%
COc1ccc(OCc2nc(N)nc(Nc3ccc(C)cc3)n2)cc1 | -11.0% | 17.0 | 19.5% | 15.1* | 2.6%
CN(C)c1ccc(N2C(=NC(=O)C3CCCO3)SC3CS(=O)(=O)CC32)cc1 (configuration not stated) | 72.7% | 21.5 | 31.0% | 37.9* | -5.3%
CCC(=O)c1ccc(OCc2ccc(C(=O)OC)o2)c(OC)c1 | -0.3% | 52.2 | -38.2% | 28.2* | -6.3%
CC(=O)NCCNS(=O)(=O)c1ccc(C)c([N+](=O)[O-])c1 | 3.7% | -3.2 | 9.0% | -7.5 | .
CCC/C=N/NC(=O)c1cccc(Br)c1 | ? | -6.4 | ? | 9.5 | .
CC(=O)Nc1ccc(SCC(=O)OCC(=O)NC(=O)NCc2ccco2)cc1 | 9.28µM* | 32.5 | -2.6% | 2.5 | -1.9%
CCCN(C1CCS(=O)(=O)C1)S(=O)(=O)c1cc(OC)ccc1OC (configuration not stated) | -12.9% | . | ? | . | .
Cc1ccc(/C=N/N2CCN(c3ccc(Cl)cc3)CC2)o1 | 77.8% | 7.3 | -1.7% | -2.8 | 10.5%
Cc1nn(Cc2c(Cl)cccc2Cl)c(C)c1NC(=O)c1cnn2c(C(F)F)cc(-c3ccccc3)nc12 | 2.62µM* | -30.5 | ? | -2.7 | 1.5%
CO/C([O-])=N/c1c[n+](-c2ccc(C)cc2)no1 | -28.9% | 42.9* | 69.0% | 22.2* | 0.0%
SMILES | Pf growth 96h | Shiga toxin inh | Pf growth 48h | CHX counter | NS1 inh
COc1ccc(OC)c(NS(=O)(=O)c2ccc3c(c2)C(C)(C)C(=O)N3C)c1 | -2.4% | -10.7 | ? | 3.0 | 16.8%
NC(=O)c1cc2c(s1)-c1cc(Cl)ccc1SC2 | 61.6% | 50.7 | 38.8% | 20.0* | -12.1%
Cc1ccc(-c2cc(C(F)F)n3ncc(C(=O)Nc4c(C)nn(Cc5ccccc5Cl)c4C)c3n2)cc1 | ? | 8.5 | ? | -1.8 | 21.7%
O=C(/C=C/c1ccccc1Cl)NCCc1ccccc1 | 11.7µM* | 76.6* | ? | 49.9* | -30.4%
Cc1ccsc1/C=N/NC(=O)c1ccc(-n2cccc2)cc1 | -46.6% | 65.6* | ? | 32.6* | 7.5%
CSc1nsc(SCC(=O)Nc2ccc(O)c(C(=O)O)c2)n1 | ? | 29.3 | -4.1% | -2.6 | 2.4%
O=S(=O)(Nc1nc2ccccc2nc1-[n+]1ccccc1)c1ccc(Cl)cc1 | ? | -16.8 | -17.4% | -0.8 | -5.0%
Cc1ccc(OCCOC(=O)c2cc(S(=O)(=O)N3CCCCC3)ccc2N2CCOCC2)cc1 | 13.1µM* | . | ? | . | .
CCOC(=O)C1=C(O)/C(=C/c2ccccn2)SC1=Nc1ccc(Cl)cc1 | 14.8% | -10.6 | 9.28µM* | -0.8 | 6.3%
C/C(=N\OC(=O)c1ccc(F)cc1)c1sc(-c2ccccc2)nc1C | 25.0% | 54.2 | 78.6% | 18.8* | -1.2%
O=C1CCCN1c1ccc(S(=O)(=O)Oc2cccc(Cl)c2)cc1[N+](=O)[O-] | ? | 37.5 | -8.5% | 2.6 | 3.0%
CCN(CC)C(=O)CN(c1cc2c(cc1OC)oc1ccccc12)S(=O)(=O)c1ccccc1 | 10.4µM* | 43.0 | 9.28µM* | -2.1 | 10.5%
Cc1cccc(C)c1Nc1c(-c2ccccc2F)nc2cccc(C)n12 | . | -6.9 | . | -0.9 | .
COC(=O)c1n[nH]c2ccccc12 | . | -12.3 | 7.9% | -2.7 | -12.7%
CCN(CC)CCCNC(=O)c1c(O)c2ccccc2n(Cc2ccccc2)c1=O | 44.1% | -10.6 | 9.28µM* | -2.7 | -12.9%
Cn1c(NC2CCCCC2)cc(=O)n(C)c1=O | 10.4µM* | -11.1 | ? | -2.3 | -7.6%
CC[C@H](C)[C@H](NC(=O)[C@H](CC(N)=O)NC(=O)[C@H](CCCCN)NC(=O)[C@H](Cc1ccccc1)NC(=O)[C@H](Cc1ccccc1)NC(=O)[C@H](Cc1cnc[nH]1)NC(=O)[C@@H](N)C(C)C)C(=O)N[C@H](C(=O)N[C@H](C(=O)N1CCC[C@H]1C(=O)N[C@@H](CCCN=C(N)N)C(=O)N[C@H](C(=O)N1CCC[C@H]1C(=O)O)[C@@H](C)O)[C@@H](C)O)C(C)C | . | 11.2 | . | -5.3 | .
c1ccc2c(Cn3nnc4ccccc43)cccc2c1 | . | -12.5 | -21.2% | 5.6 | -107.2%
CCOc1ccccc1Nc1nnc(SCC(=O)Nc2ccc3[nH]c(=O)[nH]c3c2)s1 | ? | 46.7 | -22.4% | -0.9 | -3.5%
Clc1ccc(C[n+]2c(-c3ccccc3)cc(-c3ccccc3)cc2-c2ccccc2)cc1 | 0.329µM* | . | 0.37µM* | . | .
CCc1ccccc1NC(=O)c1cc2sccc2n1C | 0.0% | 42.3* | . | 49.0* | -35.6%
COc1ccccc1-c1cc(=O)c2c(O)ccc([N+](=O)[O-])c2o1 | 10.4µM* | 3.1 | 11.7µM* | -4.1 | 5.9%
Cn1c(SCc2nnc(-c3ccccc3)o2)nc2ccccc21 | -10.1% | -5.4 | -9.8% | 19.9 | .
COCO[C@H]([C@@H](C)C=C(Br)Br)[C@@H](C)COCc1ccc(OC)cc1 | . | 7.5 | . | 12.7 | .
COc1cccc(N2CN(CCc3ccccc3)CNC2=S)c1 | ? | -3.6 | ? | 1.3 | 0.2%
CCOc1ccccc1NC(=O)COC(=O)c1cc[n+]([O-])cc1 | -5.1% | 3.9 | ? | -2.8 | -5.1%
Nc1ccn([C@@H]2O[C@H](CO)[C@H](O)C2(F)F)c(=O)n1 | 1.51µM* | . | 1.9µM* | . | .
